# Source: publication PMC7826789 (International Journal of Molecular Sciences, 2021)
# Assays:
# Conditions in all cases: Compound Concentration (nM):1000
# [1] = test system: MET(Y1235D)
# [2] = test system: MET
# [3] = test system: T1, MINK
# T1 construct: gene MINK1
# [4] = test system: T2, MKK7
# T2 construct: gene MAP2K7
# [5] = test system: MKNK1
# [6] = test system: MKNK2
# [7] = test system: T3, MLCK
# T3 construct: gene MYLK3
# [8] = test system: T4, MLK1
# T4 construct: gene MAP3K9
# [9] = test system: T5, MLK2
# T5 construct: gene MAP3K10
# [10] = test system: T6, MLK3
# T6 construct: gene MAP3K11
# [11] = test system: T7, MRCKA
# T7 construct: gene CDC42BPA
# [12] = test system: T8, MRCKB
# T8 construct: gene CDC42BPB
# [13] = test system: MST1R
# [14] = test system: T9, MST1
# T9 construct: gene STK4
# [15] = test system: T10, MST2
# T10 construct: gene STK3
# [16] = test system: T11, MST3
# T11 construct: gene STK24
# [17] = test system: MST4
# [18] = test system: MTOR
# [19] = test system: MUSK
# [20] = test system: MYLK2
# 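Also: KINOMEscan scanMAX binding as percent activity remaining versus control; lower means stronger binding.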
Compound,Percent Control [1] [%],Percent Control [2] [%],Percent Control [3] [%],Percent Control [4] [%],Percent Control [5] [%],Percent Control [6] [%],Percent Control [7] [%],Percent Control [8] [%],Percent Control [9] [%],Percent Control [10] [%],Percent Control [11] [%],Percent Control [12] [%],Percent Control [13] [%],Percent Control [14] [%],Percent Control [15] [%],Percent Control [16] [%],Percent Control [17] [%],Percent Control [18] [%],Percent Control [19] [%],Percent Control [20] [%]
Cl.O=C(Nc1ccc(Oc2ccc3[nH]c(NC(=O)c4ccco4)nc3c2)cc1)Nc1cc(C(F)(F)F)ccc1F [GW683134A],6.6,17,99,100,48,12,100,64,82,67,94,89,100,100,100,100,87,100,5.6,38
Cl.c1ccc(Cc2nc3ccc(Nc4ncnc5ccccc45)cc3[nH]2)cc1 [GR269666A],91,100,92,100,86,100,100,100,100,91,100,100,100,100,100,100,100,100,100,100
Cl.O=C(Nc1ccc(Oc2ccc3[nH]c(NC(=O)c4ccccc4)nc3c2)cc1)Nc1cc(C(F)(F)F)ccc1F [GW709042A],59,64,93,100,64,26,100,100,47,73,85,90,100,73,100,100,69,82,19,91
COc1ccc2[nH]c3c4[nH]c5ccc(OC)cc5c4c4c(c3c2c1)C(=O)NC4=O [GW296115X],76,78,1.7,88,92,54,16,2.2,83,5.6,76,89,93,100,82,76,85,100,83,82
CC(C)COC(=O)c1ccc2c(c1)/C(=C/Nc1ccc(S(N)(=O)=O)cc1)C(=O)N2 [GW416981X],94,100,37,100,100,100,100,100,96,100,100,100,100,100,1.1,98,31,100,100,100
NS(=O)(=O)c1ccc(N/N=C2\C(=O)Nc3ccc(Cl)cc32)cc1 [GW280670X],100,100,25,100,100,100,85,100,98,96,100,100,100,100,100,100,63,100,100,100
COc1cc2ncn(-c3cc(O[C@H](C)c4ccccc4Cl)c(C(N)=O)s3)c2cc1OC [GSK237701A],71,78,55,97,73,77,97,64,95,92,89,96,94,43,0,93,91,100,89,45
COc1cc(C)c(N(C)C(=O)CN(C)C)cc1Nc1nc(Nc2cccc(F)c2C(N)=O)c2cc[nH]c2n1 [GSK2219385],99,65,86,97,75,98,78,55,100,100,100,94,100,100,85,93,100,100,84,100
O=C(Nc1n[nH]c2nc(-c3ccc(O)cc3)c(Br)cc12)C1CC1 [SB-725317],100,100,42,100,49,90,67,100,100,100,100,100,100,100,100,100,77,100,100,5.9
COc1cc(C=NNc2ncnc3c2cnn3-c2ccccc2)ccc1O [GW513184X],57,36,48,100,100,50,98,48,83,50,100,100,29,100,94,100,58,93,100,43
CN(C)c1cc2c(Nc3ccc4c(cnn4Cc4ccccc4)c3)ncnc2cn1 [GW282974X],100,94,100,95,74,,98,89,95,100,100,84,100,100,83,90,83,100,95,98
NS(=O)(=O)c1ccc(N/N=C2\C(=O)Nc3ccc(-c4cnco4)cc32)cc1 [GW276655],100,94,3.8,93,93,71,19,73,64,96,100,98,92,100,40,77,53,100,100,73
COc1ccc2cc(-c3c(-c4ccncc4)nc(-c4ccc(S(C)(=O)=O)cc4C)n3C)ccc2c1 [SB-633825],100,80,43,89,66,73,90,63,79,82,93,88,85,66,60,100,82,100,99,100
COc1cc(N2CCN(C(C)C)CC2)ccc1Nc1nc(Nc2ccc(F)cc2C(=O)NC[C@@H](O)CO)c2cc[nH]c2n1 [GSK1392956A],100,100,80,100,61,97,96,100,100,100,100,100,100,100,92,90,94,100,100,100
O=C1Nc2ccc(C(=O)c3ccco3)cc2C1=Cc1cc(Cl)c(O)c(Cl)c1 [GW406108X],100,67,13,78,72,89,100,97,100,95,100,100,100,93,0,86,79,100,100,100
C/C(Nc1ccc(S(N)(=O)=O)cc1)=C1/C(=O)Nc2ccccc21 [GW335962X],100,72,2.8,91,74,100,69,77,75,98,100,92,100,82,100,27,8.4,96,100,100
C[C@@H](Oc1cc(-n2cnc3ccc(OC4CCN(C)CC4)cc32)sc1C(N)=O)c1ccccc1Cl [GSK579289A],98,58,75,78,71,60,72,39,86,100,100,88,100,77,24,84,59,95,85,48
CCS(=O)(=O)c1ccc(OC)c(Nc2ncc(-c3cccc(OC)c3)o2)c1 [GW580509X],100,100,70,100,100,94,100,100,100,96,100,100,100,100,100,100,100,100,100,100
CC1=C(C(=O)Nc2ccc3[nH]ncc3c2)C(c2ccc(Cl)c(Cl)c2)CC(=O)N1 (stereo not drawn) [GSK299115A],97,97,69,90,81,66,99,70,86,97,100,75,91,90,94,70,66,100,100,100
Cc1cc(O)cc(C)c1/C=C/c1cncc(C(N)=O)c1 [GW435821X],100,100,87,100,69,31,100,100,56,100,100,100,100,100,100,100,69,100,100,100
